The record followed here is PubChem BioAssay (NCATS).

“And” between values parts separate entries of the source, which are not always exact repeats. Identical values can stand only once. Results filed as inconclusive are left out. Where a structure was tested more than once in an assay, its records may differ in their call. The source made the active and inactive calls. Unless noted, the call rests on the fitted dose curve; in most records, active means well fitted curve in the direction sought with a large enough effect; inconclusive means small, poorly fitted or top-dose-only effect, or another doubt; inactive means no such curve, though single readings can be large; an effect the other way counts as inactive or inconclusive.

The nature of assay [1]: P-glycoprotein substrates identified in KB-3-1 adenocarcinoma cell line, qHTS therapeutic library screen (AID 1346986). Further: nearly all actives have a fitted effect of over 60% in size. The note with it: KB-3-1 parental cells viability, CellTiter-Glo, 72 h; at 44.5 µM (top of the series). In a few lines: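 Resistance attributable to P-gp was assessed by comparing AC50 in KB-8-5-11 with parental KB-3-1 and by tariquidar reversal. Cells were exposed 72 h and viability read by CellTiter-Glo.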
Background: Quantitative high-throughput screening tests each substance at several concentrations.

A short description of assay [2]: P-glycoprotein substrates identified in KB-8-5-11 adenocarcinoma cell line, qHTS therapeutic library screen (AID 1346987). Further: nearly all actives have a fitted effect of over 65% in size. Further: potency means the concentration at half of the fitted maximal effect. The gist of the method:
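KB-8-5-11, a colchicine-selected P-gp-overexpressing KB-3-1 subline, was grown without colchicine for the assay. Cells were seeded at 500 cells/well, dosed in concentration-response and incubated 72 h at 37 degree C, 5% CO2. Viability was read by CellTiter-Glo luminescence.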

Assay [3] can be described thus: NS1 protein of Zika virus - qHTS assay to identify small molecule inhibitors in human HEK 293 cells (AID 1347053). Further: nearly all actives have a fitted effect of over 55% in size. Further: potency means the concentration at half of the fitted maximal effect. The gist of the method: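 Following 20 h seeding, HEK 293 cells took compound, then 1 h later ZIKV MR766 (MOI = 0.5). Incubation ran 24 h at 37 C before TR-FRET detection of NS1; a drop in signal indicates inhibition.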
Assay [4] in a line: qHTS of pediatric cancer cell lines to identify multiple opportunities for drug repurposing: Primary screen for TC32 cells (AID 1347089). Further: nearly all actives have a fitted effect of over 60% in size. Further: potency means the concentration at half of the fitted maximal effect. In a few lines: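 qHTS, TC32, 48 h drug treatment, CellTiter-Glo luminescence as a proxy for metabolically active cells; primary top concentration 46 µM (MIPE 11-pt, NPC 8-pt); confirmatory 11-pt.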
Assay [5] is described as follows: qHTS of pediatric cancer cell lines to identify multiple opportunities for drug repurposing: Primary screen for DAOY cells (AID 1347090). Further: nearly all actives have a fitted effect of over 55% in size. Further: potency means the concentration at half of the fitted maximal effect. The gist of the method:
(§1)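 Eight- or eleven-point concentration series, 48 h treatment at 37 degrees C in growth media; readout CellTiter-Glo luminescence. Potency and efficacy were taken from the concentration-response curves.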

Assay [6] can be described thus: qHTS of pediatric cancer cell lines to identify multiple opportunities for drug repurposing: Primary screen for SJ-GBM2 cells (AID 1347091). Further: potency means the concentration at half of the fitted maximal effect. In a few lines: as §1
Assay [7] is described as follows: qHTS of pediatric cancer cell lines to identify multiple opportunities for drug repurposing: Primary screen for SK-N-MC cells (AID 1347093). Further: potency means the concentration at half of the fitted maximal effect. In a few lines:
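Metabolically active cells were quantified by ATP-dependent luminescence (CellTiter-Glo, 15 min at room temperature) following 48 h treatment. Cells had been plated at 500-1,000 per well and settled for 5 h beforehand.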

The nature of assay [8]: qHTS of pediatric cancer cell lines to identify multiple opportunities for drug repurposing: Primary screen for BT-37 cells (AID 1347094). Further: potency means the concentration at half of the fitted maximal effect. In a few lines:
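Viability was measured as metabolically active cells after 48 hours of treatment, read by CellTiter-Glo luminescence. Compounds were tested at multiple final concentrations, giving concentration-response curves.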

Assay [9] in a line: qHTS of pediatric cancer cell lines to identify multiple opportunities for drug repurposing: Primary screen for A673 cells (AID 1347092). Further: nearly all actives have a fitted effect of over 45% in size. Further: potency means the concentration at half of the fitted maximal effect. The gist of the method: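 Luminescence from CellTiter-Glo, taken after 15 min at room temperature, served as the proxy for metabolically active cells following 48 h treatment. Both potency and efficacy were taken from curves fitted to the titration data.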

For assay [10], the target named is Atrial natriuretic peptide receptor 2 (Homo sapiens) (UniProt P20594). In words: Natriuretic polypeptide receptor (hNpr2) antagonism - Pilot subtype selectivity assay (AID 1347050; calls by dose curve). The gist of the method: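 cGMP-sensor HEK293/hNpr2 cells; 2% GloSensor reagent 2 h RT; compounds 30 min; baseline luminescence read; 1 nM hNppC agonist 20 min RT; final luminescence read by CCD camera. Antagonism = reduced post-agonist signal.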

For assay [11], the target named is T1, Tyrosine-protein phosphatase non-receptor type substrate 1 (Homo sapiens) + Leukocyte surface antigen CD47 (Homo sapiens) (UniProt P78324+Q08722). The experiment in a line: CD47-SIRPalpha protein protein interaction - LANCE assay qHTS validation (AID 1347057; active means well fitted curve in the direction sought with a large enough effect in the signal ratio, with a control signal flat, not every such curve was filed as active; the % refers to the signal ratio). In a few lines: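 First, His-tagged CD47 and Eu-labelled anti-His antibody met the compound for 30 min; next, site-specifically biotinylated SIRPalpha was added for 30 min; finally streptavidin-APC was added before reading the TR-FRET ratio.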
(Time-resolved FRET reads energy transfer from a long-lived donor to a nearby acceptor.)

Assay [12] addresses T1, Tyrosine-protein phosphatase non-receptor type substrate 1 (Homo sapiens) + Leukocyte surface antigen CD47 (Homo sapiens). In words: CD47-SIRPalpha protein protein interaction - HTRF assay qHTS validation (AID 1347058; active means well fitted curve in the direction sought with a large enough effect in the signal ratio, not every such curve was filed as active; the % refers to the signal ratio). The gist of the method: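 TR-FRET read (Ch1/Ch2 ratio) of soluble extracellular CD47 and Avi-biotinylated SIRPalpha domains in PBS pH 7.4 with 0.05% IGEPAL; 7-point compound titration. Sequential 30 min room-temperature steps; non-biotinylated SIRPalpha as control inhibitor.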

The target is the same in assay [13]. The experiment in a line: CD47-SIRPalpha protein protein interaction - Alpha assay qHTS validation (AID 1347059).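 Further: bead proximity luminescence from CD47 binding SIRPalpha after compound preincubation with SIRPalpha.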 In a few lines:
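Soluble extracellular domains: Avi-tag biotinylated SIRPalpha (25 nM) preincubated 30 min RT with compound, then 6His-CD47 (12.5 nM) 30 min; Ni-NTA acceptor and streptavidin donor beads (10 ug/mL) 30 min, AlphaScreen read. PBS pH 7.4, 0.05% IGEPAL.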

Assay [14] deals with Parathyroid hormone/parathyroid hormone-related peptide receptor (Homo sapiens) (UniProt Q03431). The experiment in a line: qHTS for PTHR1 Agonists: Optimization Screen against the NCGC LOPAC library (AID 1347079).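 Further: GloSensor cAMP luminescence in HEK-293 GP2 cells expressing human PTHR1 with IBMX.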 In a few lines: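 Agonist readout: GloSensor cAMP luminescence, read after 15 min at room temperature. HEK-293-derived GP2 line carries PTHR1; compounds tested as a titration for 1 hr at 37C in presence of IBMX. M-PTH (1-15) served as control.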

The target in assay [15] is Atrial natriuretic peptide receptor 1 (Homo sapiens) (UniProt P16066). In words: Natriuretic polypeptide receptor (hNpr1) antagonism - Pilot screen (AID 1347049; calls by dose curve;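 further: agonist-evoked cGMP luminescence read 20 min after hNppA addition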). The gist of the method: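 HEK293 cells co-expressing hNpr1 and the GloSensor pGS-40F cGMP luciferase sensor were preloaded with 2% GloSensor reagent for 2 h. Compounds were added for 30 min at room temperature, then cells were stimulated with 0.1 nM hNppA for 20 min before luminescence readout.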
Sequence of Atrial natriuretic peptide receptor 1 (Homo sapiens) (P16066 whole entry, looked up): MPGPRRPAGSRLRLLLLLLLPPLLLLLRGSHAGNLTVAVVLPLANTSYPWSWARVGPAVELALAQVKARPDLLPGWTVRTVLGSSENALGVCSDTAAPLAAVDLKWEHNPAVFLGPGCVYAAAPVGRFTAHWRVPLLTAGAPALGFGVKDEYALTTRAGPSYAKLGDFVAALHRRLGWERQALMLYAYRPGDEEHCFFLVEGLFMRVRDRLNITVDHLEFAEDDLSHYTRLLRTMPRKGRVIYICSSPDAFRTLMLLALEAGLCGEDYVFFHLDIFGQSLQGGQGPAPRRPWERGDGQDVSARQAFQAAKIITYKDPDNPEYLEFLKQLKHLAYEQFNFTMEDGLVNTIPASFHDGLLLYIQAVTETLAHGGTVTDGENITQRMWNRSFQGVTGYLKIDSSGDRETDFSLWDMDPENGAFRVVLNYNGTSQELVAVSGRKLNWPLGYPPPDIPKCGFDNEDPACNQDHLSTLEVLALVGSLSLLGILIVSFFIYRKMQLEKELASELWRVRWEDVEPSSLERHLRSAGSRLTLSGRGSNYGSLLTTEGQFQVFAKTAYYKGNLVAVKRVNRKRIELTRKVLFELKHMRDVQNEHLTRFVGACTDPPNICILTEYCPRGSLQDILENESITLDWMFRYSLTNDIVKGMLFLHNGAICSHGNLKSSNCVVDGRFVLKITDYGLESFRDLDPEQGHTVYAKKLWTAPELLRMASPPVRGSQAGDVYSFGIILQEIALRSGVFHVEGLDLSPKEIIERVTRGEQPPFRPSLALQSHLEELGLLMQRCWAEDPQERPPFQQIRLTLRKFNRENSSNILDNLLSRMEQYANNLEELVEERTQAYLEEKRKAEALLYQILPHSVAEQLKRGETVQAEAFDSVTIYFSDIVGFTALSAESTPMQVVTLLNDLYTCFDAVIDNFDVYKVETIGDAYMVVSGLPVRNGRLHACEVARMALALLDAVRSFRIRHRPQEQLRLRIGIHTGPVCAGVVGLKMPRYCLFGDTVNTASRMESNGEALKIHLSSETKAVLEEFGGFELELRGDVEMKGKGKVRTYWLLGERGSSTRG

T1 sequence (P78324 whole entry, looked up): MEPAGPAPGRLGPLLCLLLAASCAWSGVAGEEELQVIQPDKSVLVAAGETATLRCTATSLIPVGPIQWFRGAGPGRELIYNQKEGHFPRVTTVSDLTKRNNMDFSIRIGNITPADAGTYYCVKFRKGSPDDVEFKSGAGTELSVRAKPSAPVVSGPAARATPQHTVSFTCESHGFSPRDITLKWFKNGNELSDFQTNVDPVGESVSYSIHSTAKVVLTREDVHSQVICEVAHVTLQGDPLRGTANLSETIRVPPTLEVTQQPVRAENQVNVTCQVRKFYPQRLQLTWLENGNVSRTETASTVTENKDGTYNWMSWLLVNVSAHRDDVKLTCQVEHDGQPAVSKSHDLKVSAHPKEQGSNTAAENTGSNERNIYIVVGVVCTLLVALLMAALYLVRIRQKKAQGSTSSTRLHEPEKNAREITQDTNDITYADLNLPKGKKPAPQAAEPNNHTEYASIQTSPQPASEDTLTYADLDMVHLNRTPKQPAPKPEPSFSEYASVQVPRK
T1 sequence (Q08722 whole entry, looked up): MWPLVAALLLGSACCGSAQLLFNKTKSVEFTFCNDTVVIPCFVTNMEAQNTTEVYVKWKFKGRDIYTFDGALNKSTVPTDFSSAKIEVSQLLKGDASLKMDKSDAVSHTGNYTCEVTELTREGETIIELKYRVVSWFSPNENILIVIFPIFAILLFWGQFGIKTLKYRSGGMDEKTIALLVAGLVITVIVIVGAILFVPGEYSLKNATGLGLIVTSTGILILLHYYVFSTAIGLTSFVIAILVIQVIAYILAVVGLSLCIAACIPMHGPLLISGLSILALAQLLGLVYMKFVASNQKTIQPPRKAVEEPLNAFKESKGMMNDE
Sequence of Parathyroid hormone/parathyroid hormone-related peptide receptor (Homo sapiens) (Q03431 whole entry, looked up): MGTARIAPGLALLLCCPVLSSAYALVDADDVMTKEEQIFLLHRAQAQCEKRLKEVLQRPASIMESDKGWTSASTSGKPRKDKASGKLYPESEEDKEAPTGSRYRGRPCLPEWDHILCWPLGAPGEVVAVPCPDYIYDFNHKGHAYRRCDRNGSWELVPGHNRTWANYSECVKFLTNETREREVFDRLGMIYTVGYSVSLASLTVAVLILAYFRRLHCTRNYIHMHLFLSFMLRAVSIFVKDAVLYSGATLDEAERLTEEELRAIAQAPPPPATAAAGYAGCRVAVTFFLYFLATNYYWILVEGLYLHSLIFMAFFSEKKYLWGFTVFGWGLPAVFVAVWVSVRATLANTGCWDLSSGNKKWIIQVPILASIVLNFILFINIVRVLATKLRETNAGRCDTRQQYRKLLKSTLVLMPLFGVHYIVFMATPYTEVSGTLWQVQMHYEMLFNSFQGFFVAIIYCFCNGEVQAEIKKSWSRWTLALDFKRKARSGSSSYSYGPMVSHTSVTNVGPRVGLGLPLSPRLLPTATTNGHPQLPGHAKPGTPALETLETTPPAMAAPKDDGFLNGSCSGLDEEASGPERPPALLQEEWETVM
Sequence of Atrial natriuretic peptide receptor 2 (Homo sapiens) (P20594 whole entry, looked up): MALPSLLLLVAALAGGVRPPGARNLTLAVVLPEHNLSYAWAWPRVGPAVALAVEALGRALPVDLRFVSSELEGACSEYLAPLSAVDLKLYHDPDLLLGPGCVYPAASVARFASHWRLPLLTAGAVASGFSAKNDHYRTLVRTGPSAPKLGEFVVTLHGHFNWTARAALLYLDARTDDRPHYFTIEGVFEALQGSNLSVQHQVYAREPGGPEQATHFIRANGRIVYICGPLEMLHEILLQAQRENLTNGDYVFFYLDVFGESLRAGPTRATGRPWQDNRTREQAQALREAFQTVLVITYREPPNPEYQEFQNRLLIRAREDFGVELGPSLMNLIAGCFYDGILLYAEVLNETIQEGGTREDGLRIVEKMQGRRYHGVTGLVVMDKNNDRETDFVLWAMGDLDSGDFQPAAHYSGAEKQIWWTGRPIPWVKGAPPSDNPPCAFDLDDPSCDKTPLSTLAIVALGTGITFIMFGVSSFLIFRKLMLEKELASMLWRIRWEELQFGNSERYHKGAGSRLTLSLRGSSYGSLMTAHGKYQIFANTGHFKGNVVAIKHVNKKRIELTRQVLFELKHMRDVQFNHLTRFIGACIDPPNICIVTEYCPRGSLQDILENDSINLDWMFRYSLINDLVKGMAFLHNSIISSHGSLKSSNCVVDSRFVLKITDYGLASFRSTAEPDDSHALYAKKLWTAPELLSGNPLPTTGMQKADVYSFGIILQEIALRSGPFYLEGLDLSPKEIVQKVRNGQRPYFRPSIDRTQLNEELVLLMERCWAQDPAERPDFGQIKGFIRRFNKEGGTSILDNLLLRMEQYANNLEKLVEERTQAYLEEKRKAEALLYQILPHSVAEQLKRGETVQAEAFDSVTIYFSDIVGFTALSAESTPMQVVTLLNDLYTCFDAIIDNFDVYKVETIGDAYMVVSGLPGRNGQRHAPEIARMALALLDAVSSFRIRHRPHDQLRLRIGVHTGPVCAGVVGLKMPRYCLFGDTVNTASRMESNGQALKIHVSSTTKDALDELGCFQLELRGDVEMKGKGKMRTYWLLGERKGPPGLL

For the compound `CNC1CCCN(c2c(F)cc3c(=O)c(C(=O)O)cn(C4CC4)c3c2OC)C1` (stereo unspecified), in assay [1], the result was inactive. Besides, the Potency result in assay [2], in [3], in [4], in assay [5], in assay [6] and in [7] was “inactive” throughout. Also, the Potency result in assay [8] is “inactive”.
As to `O=C(O)CSCC(=O)NC1CCSC1=O` (stereo unspecified), in [1], the outcome was inactive. For the same compound, the Potency result in assay [2], in assay [3], in assay [4], in assay [6], in [9] and in assay [7] was “inactive” throughout. Also, the Potency entry in assay [8] is “inactive”.
Regarding `CC(=O)[C@H]1CC[C@H]2[C@@H]3CCC4=CC(=O)CC[C@]4(C)[C@H]3CC[C@]12C`, the Potency in assay [2] is 11.8 µM (active); in assay [9], 1.18 µM (active); in assay [7], 0.526 µM (active). In addition, the Potency entry in assay [10], in assay [3] and in assay [4] was “inactive” in each case. Further, the outcome in assay [11], in assay [12], in assay [13] and in [14] was inactive.
For `CCOC(=O)c1ccc(C#Cc2ccc3c(c2)C(C)(C)CCS3)nc1`, the Potency result in assay [2], in assay [3], in assay [4], in assay [5], in assay [6] and in [8] was “inactive” throughout. Further, the values for the Potency in assay [9] and in assay [7] were 23.5 µM (active) and 18.7 µM (active), respectively.
For `CCCCS(=N)(=O)CCC(N)C(=O)O` (stereo unspecified), the Potency entry in assay [2], in assay [15], in assay [10], in assay [3], in assay [4] and in assay [5] was “inactive” throughout. For the same compound, the Potency result in [6] and in assay [8] was “inactive” in each case. Moreover, the outcome in [11], in [12], in [13] and in [14] was inactive. Further, the Potency in [9] was 23.5 µM (active).
In the case of `CN(C)c1ccc(C(=C2C=CC(=[N+](C)C)C=C2)c2ccc(N(C)C)cc2)cc1`, the Potency in [2] is 8.2 µM (active) and 1.48 µM (active); in assay [3], “inactive and 3.72 µM (active)”; in [4], 2.64 µM (active) and 1.17 µM (active); in assay [5], 2.66 µM (active) and 1.48 µM (active); in assay [6] it was 1.33 µM (active) and 372 nM (active); in assay [9], 1.06 µM (active) and 93.5 nM (active). For the same compound, the Potency is 1.06 µM (active) in assay [7]; 1.23 µM (active) and 685 nM (active) in assay [8].
As to `NC(=O)N1c2ccccc2CC(=O)c2ccccc21`, the Potency entry in assay [2], in [3], in assay [4], in assay [5], in assay [6] and in assay [9] was “inactive” in each case. Besides, the Potency result in [7] and in [8] was “inactive” in each case.
Turning to `COc1cnc(NS(=O)(=O)c2ccc(N)cc2)nc1`, the outcome in assay [1] was inactive. For the same compound, the Potency entry in assay [3], in assay [4], in assay [6] and in assay [8] was “inactive” throughout.
As to `CCOCC(O)COc1ccc(NC(=O)CC[S+](C)C)cc1` (stereo unspecified), in [1], the result was inactive. The Potency result in assay [3], in [4], in assay [6], in assay [9], in [7] and in assay [8] was “inactive” each time.
`O=C(O)C1CCCN(CCC=C(c2ccccc2)c2ccccc2)C1` (stereo unspecified): the Potency entry in assay [2], in assay [15], in assay [10], in assay [3], in assay [4] and in [5] was “inactive” throughout. The Potency entry in assay [6] and in assay [8] was “inactive” in each case. The result in [11], in assay [12], in assay [13] and in assay [14] was inactive.
With `CNS(=O)(=O)Cc1ccc2[nH]cc(CCN(C)C)c2c1`, the Potency result in assay [2], in [3], in assay [4], in assay [5], in [6] and in [9] was “inactive” in each case. Moreover, the Potency result in assay [7] and in assay [8] was “inactive” throughout.
On to `C[C@@H](CN1CC(=O)NC(=O)C1)N1CC(=O)NC(=O)C1`, for which the Potency entry was “inactive and 18.7 µM (active)” in [2]; 23.7 µM (active) and 7.43 µM (active) in assay [7]; 6.85 µM (active) in assay [8]. For the same compound, the Potency entry in [3], in assay [4], in [5] and in assay [6] was “inactive” in each case.
Turning to `S=P(N1CC1)(N1CC1)N1CC1`, the Potency result in assay [2], in assay [3], in assay [4], in assay [5] and in assay [6] was “inactive” each time. For the same compound, the Potency in assay [9] was 23.5 µM (active); in [7], 3.72 µM (active).
Regarding `O=c1oc2c(O)c(O)cc3c(=O)oc4c(O)c(O)cc1c4c23`, the Potency result in assay [2], in assay [3], in [4], in assay [5], in [6] and in [9] was “inactive” in each case. Also, the Potency result in assay [7] and in [8] was “inactive” throughout.
In the case of `CCn1cc(C(=O)O)c(=O)c2cc(F)c(N3CCNCC3)nc21`, the Potency result in assay [2], in assay [3], in assay [4], in assay [5], in [6] and in [9] was “inactive” in each case. Also, the Potency result in [7] and in assay [8] was “inactive” throughout.
Take `NC(=O)c1ccc2[nH]ccc2c1`: the Potency entry in assay [2], in [15], in [10], in assay [3], in assay [4] and in assay [6] was “inactive” each time. For the same compound, the Potency entry in [9], in assay [7] and in assay [8] was “inactive” in each case. The outcome in assay [11], in assay [12], in [13] and in assay [14] was inactive.
As for `COc1nc(N)nc2c1ncn2[C@@H]1O[C@H](CO)[C@@H](O)[C@@H]1O`, in assay [1], the outcome was inactive. Also, the Potency result in [3], in assay [4], in [5], in assay [6], in assay [9] and in [7] was “inactive” in each case. The Potency result in [8] is “inactive”.
